# This is a sample that favours compounds with a hit; in the whole collection about 6.7% have one here.
# T cruzi growth-1: blocks T. cruzi growth in NIH3T3 culture; hit rate 5.9% among 77,000; T. cruzi beta-gal in NIH3T3, GalScreen luminescence, 90 h; inhibition, % at 8.34 µM; AID 624255;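 active = mean inhibition above about 93%, with at least 55% of replicates each passing it, limit read from the data, passing the limit was not always enough; inconclusive = only one of those two conditions holds; inactive = neither condition holds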
# Pf Dd2 inh: P. falciparum Dd2 growth inhibition | hit rate 2.3% among 94,000 | AID 1159554 | SYBR Green, 72 h; stronger effect = lower value | activity change, % at 10 µM; in the data active = activity change below about -80%; inconclusive = no clear call, values can overlap the other calls
# C diff growth: inhibitors of Clostridium difficile growth | Clostridium difficile clinical isolate growth, OD600, 24 h; stronger effect = lower value | growth activity, negative = inhibition, % at 16 µg/mL (by protocol) | hit rate 0.25% among 86,000 | AID 1259249;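 active = mean growth activity at or below -80% and every replicate also at or below -80%; inconclusive = mean at or below -80% but some replicate above -80%; inactive = mean growth activity above -80%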;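 also: 0% = DMSO wells and -100% = levofloxacin 16 µg/mL wells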
# T cruzi growth-2: Trypanosoma cruzi proliferation inhibition | hit rate 72% among 5,600 | T. cruzi beta-gal in NIH3T3, GalScreen luminescence, 90 h | shares compounds with T cruzi growth-1 | inhibition, % at 8.35 µM | AID 651739;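 active = mean replicate inhibition above about 95% and at least 55% of replicates individually reaching it, limit read from the data; inconclusive = only one of the two criteria is met; inactive = neither criterion is met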
# T cruzi growth-3: Trypanosoma cruzi proliferation inhibition | AID 651740 | inhibition, % at 2.09 µM | hit rate 21% among 5,600 | T. cruzi beta-gal in NIH3T3, GalScreen luminescence, 90 h | shares compounds with T cruzi growth-1;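 active = mean inhibition above about 95%, with at least 55% of replicates also reaching it, limit read from the data; inconclusive = meets just one of the two conditions; inactive = meets neither condition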;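 also: plate controls were neutral control median for no effect and positive control median for full effect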
# NIH3T3 tox: NIH/3T3 (mouse) viability loss | shares compounds with T cruzi growth-1 | NIH/3T3 viability, CellTiter-Glo ATP luminescence, 90 h | cytotoxicity (signal decrease), % at 8.35 µM | hit rate 14% among 5,600;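 active = mean signal decrease across replicates above about 35% based on untreated-well scatter, with enough replicates individually passing, limit read from the data; inconclusive = no rule stated though some were filed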;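 also: 0% = median of neutral control wells and 100% = median of positive control wells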
# 3T3 cytotox 2: kills mouse NIH/3T3 fibroblasts. AID 651744. shares compounds with T cruzi growth-1. NIH/3T3 viability, CellTiter-Glo ATP luminescence, 90 h. inhibition, % at 24.9 µM. hit rate 56% among 5,600;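 active = mean loss of cell viability signal at or above a set limit, and enough replicates individually reaching it; inconclusive = meets only the mean limit or only the replicate share; inactive = meets neither condition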;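 also: 0% = median of neutral control wells and 100% = median of positive control wells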
# * marks the source's active call; other numbers are inactive results; ? = inconclusive; . = no result shown.
SMILES,T cruzi growth-1,Pf Dd2 inh,C diff growth,T cruzi growth-2,T cruzi growth-3,NIH3T3 tox,3T3 cytotox 2
C[C@H](CO)N1C[C@H](C)[C@@H](CN(C)C(=O)NC2CCCCC2)Oc2c(NC(=O)c3nc4ccccc4s3)cccc2C1=O,-117,-49,.,.,.,.,.
COc1ccc(S(=O)(=O)Nc2ccc3c(c2)C(=O)N([C@@H](C)CO)C[C@H](C)[C@@H](CN(C)C(=O)c2ccncc2)OCCCC[C@H](C)O3)cc1,7,-29,2,.,.,.,.
Cc1ccccc1-c1ccc([C@@H]2[C@@H](CO)N3CCCCN(C(=O)Nc4ccc(F)cc4)C[C@H]23)cc1,83,-29,75,.,.,.,.
CN1[C@@H]2c3ccc(-c4ccccc4)c(=O)n3C[C@@H]2[C@@H](CO)[C@@H]1C(=O)Nc1ccccc1,101*,2,-1,92,16,4,18
C[C@H]1CN([C@@H](C)CO)C(=O)Cc2cc(NC(=O)CCCCCC(=O)Nc3ccccc3N)ccc2O[C@H]1CN(C)Cc1ccc2c(c1)OCO2,?,-88*,-1,89,16,0,19
C[C@@H]1CN([C@H](C)CO)C(=O)c2cc(NC(=O)Cn3cnnn3)ccc2O[C@@H]1CN(C)S(=O)(=O)c1cccs1,-52,0,.,.,.,.,.
COc1ccc(NC(=O)Nc2cccc3c2O[C@@H](CN(C)S(=O)(=O)c2cn(C)cn2)[C@H](C)CN([C@H](C)CO)C3=O)cc1,74,-10,3,.,.,.,.
C[C@H](CO)N1C[C@H](C)[C@@H](CN(C)C(=O)Cc2ccncc2)Oc2cc(C#Cc3ccccc3F)ccc2S1(=O)=O,.,-51,-5,.,.,.,.
C[C@H]1CN([C@@H](C)CO)C(=O)c2cccc(NS(=O)(=O)c3ccccc3)c2O[C@@H]1CN(C)Cc1ccc(-c2ccccc2)cc1,-105,-27,.,.,.,.,.
C[C@H](CO)N1C[C@H](C)[C@@H](CN(C)Cc2ccc3c(c2)OCO3)Oc2ccc(NS(=O)(=O)c3cn(C)cn3)cc2C1=O,-86,27,.,.,.,.,.
C[C@@H]1CN([C@H](C)CO)C(=O)c2cc(C#Cc3ccccc3F)cnc2O[C@@H]1CN(C)C,98*,0,5,85,68,14,?
Cc1noc(C)c1S(=O)(=O)Nc1ccc2c(c1)C(=O)N([C@H](C)CO)C[C@@H](C)[C@H](CN(C)Cc1ccc(C(F)(F)F)cc1)OCCCC[C@H](C)O2,95,-57,9,.,.,.,.
COc1cccc(C#Cc2ccc3c(c2)O[C@H](CN(C)C)[C@@H](C)CN([C@@H](C)CO)S3(=O)=O)c1,.,-37,-1,.,.,.,.
C[C@@H]1CCCCO[C@@H](CN(C)S(=O)(=O)c2ccc(Cl)cc2)[C@@H](C)CN([C@@H](C)CO)C(=O)c2cc(NC(=O)c3ccncc3)ccc2O1,75,-73,11,.,.,.,.
C[C@H](CO)N1C[C@H](C)[C@@H](CN(C)S(=O)(=O)c2ccc(Cl)cc2)Oc2c(NC(=O)CCCCCC(=O)Nc3ccccc3N)cccc2C1=O,103*,?,-9,109*,88,-5,2
Cc1noc(C)c1S(=O)(=O)Nc1ccc2c(c1)C(=O)N([C@@H](C)CO)C[C@@H](C)[C@@H](CN(C)Cc1ccc(C(F)(F)F)cc1)OCCCC[C@H](C)O2,103*,-48,.,89,110*,0,60*
CCCN(C)C[C@H]1OCCCC[C@H](C)Oc2ccc(NS(=O)(=O)c3ccccc3)cc2C(=O)N([C@H](C)CO)C[C@H]1C,81,-35,3,.,.,.,.
C[C@H](CO)N1C[C@H](C)[C@@H](CN(C)C(=O)C2CCCCC2)OCCCC[C@H](C)Oc2ccc(NC(=O)Nc3ccc(F)cc3)cc2C1=O,84,1,-1,.,.,.,.
Fc1ccccc1-c1ccc(C2[C@@H]3CN(Cc4ccccn4)C[C@H]2N3)cc1 (stereo partly drawn),.,-4,-13,.,.,.,.
C[C@H](O)C#Cc1cnc2c(c1)C(=O)N([C@@H](C)CO)C[C@H](C)[C@H](CN(C)CC1CCOCC1)O2,.,-44,-4,.,.,.,.
COc1ccc(S(=O)(=O)Nc2ccc3c(c2)C(=O)N([C@@H](C)CO)C[C@H](C)[C@@H](CN(C)S(=O)(=O)c2ccccc2)OCCCC[C@H](C)O3)cc1,.,-72,-1,.,.,.,.
C[C@@H]1CCCCO[C@@H](CN(C)C(=O)Nc2cccc3ccccc23)[C@H](C)CN([C@@H](C)CO)C(=O)c2cc(NS(=O)(=O)c3ccc(Cl)cc3)ccc2O1,98*,-6,-5,107*,117*,-25,-17
C[C@@H]1CN([C@@H](C)CO)C(=O)c2cc(/C=C/c3ccccc3)cnc2O[C@H]1CN(C)S(=O)(=O)c1ccccc1F,123*,-48,0,108*,81,23,?
Cc1ccc(S(=O)(=O)N(C)C[C@H]2Oc3cc(-c4cccc(F)c4)ccc3S(=O)(=O)N([C@@H](C)CO)C[C@@H]2C)cc1,124*,-48,1,97*,94,12,38*
N#C[C@H]1[C@H](c2ccc(C3=CCCCC3)cc2)[C@@H](CO)N1S(=O)(=O)c1cccc(F)c1,47,2,5,.,.,.,.
SMILES,T cruzi growth-1,Pf Dd2 inh,C diff growth,T cruzi growth-2,T cruzi growth-3,NIH3T3 tox,3T3 cytotox 2
C[C@@H]1CN([C@@H](C)CO)C(=O)c2cc(NS(=O)(=O)c3cccs3)ccc2O[C@@H](C)CCCCO[C@H]1CN(C)Cc1ccc(C(F)(F)F)cc1,95,-73,-2,.,.,.,.
CC=Cc1ccc2n(c1=O)C[C@@H]1[C@@H](CO)[C@H](C(=O)NCc3ccccc3)N(CC)[C@H]21 (mixture of isomers),.,4,3,.,.,.,.
COc1ccc2c3c(n(C)c2c1)[C@H](CO)N(Cc1ccccc1OC)CC31CCN(C)CC1,.,-42,2,.,.,.,.
C[C@H]1CN([C@@H](C)CO)C(=O)Cc2cc(NC(=O)Nc3cccc4ccccc34)ccc2O[C@@H]1CN(C)C(=O)Nc1ccccc1,13,-32,-1,.,.,.,.
COc1ccccc1-c1ccc2c(c1)O[C@@H](CN(C)S(=O)(=O)c1ccc(C)cc1)[C@H](C)CN([C@@H](C)CO)S2(=O)=O,126*,-84*,5,100*,71,24,46*
O=C(C[C@@H]1CC[C@H](NC(=O)CN2CCOCC2)[C@H](CO)O1)NCCc1ccccc1,-22,5,4,.,.,.,.
CCCC(=O)N1C[C@@H]2[C@H](c3ccccc31)[C@H](CO)N2C(=O)Nc1ccccc1,12,12,-6,.,.,.,.
COc1ccc(S(=O)(=O)Nc2ccc3c(c2)C(=O)N([C@@H](C)CO)C[C@@H](C)[C@@H](CN(C)S(=O)(=O)c2ccc(C)cc2)OCCCC[C@@H](C)O3)cc1,.,-53,.,.,.,.,.
CCN1[C@@H]2c3ccc(-c4ccncc4)c(=O)n3C[C@@H]2[C@@H](CO)[C@@H]1C(=O)NCCc1cn(C)cn1,-13,10,-1,.,.,.,.
CN(C)Cc1cn(CC[C@H]2CC[C@H](NS(=O)(=O)c3ccc(-c4ccccc4)cc3)[C@@H](CO)O2)nn1,-194,-2,.,.,.,.,.
